# Test results published in PubChem BioAssay (NCATS).
# Values joined by “and” are separate entries in the source; they are usually repeats but may differ in a detail not shown here. Equal values may be shown once. Unmarked numbers belong to inactive results. Inconclusive results are not listed. Active and inactive are the calls of the source. Unless noted, calls follow the shape of the dose curve; as a rule, active = well fitted curve in the direction sought with a large enough effect; inconclusive = small, poorly fitted or top-dose-only effect, or another doubt; inactive = no such curve, though single readings can be large; an effect the other way counts as inactive or inconclusive.
# How the values were obtained:
# [1] = test system: SKOV3; assay: Primary qHTS to identify gynecologic anti-cancer compounds using libraries of approved drugs and bioactive compounds (AID 1345084); settings: Gynecologic cancer cell panel viability, ATPlite luminescence, 48 h; series mostly up to 57.5 µM; also: % is scaled to controls: 0 for no effect and ±100 for the full control effect; nearly all actives have a fitted effect of over 55% in size
# Summary of the method: (§1)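 Luminescence from the ATPlite ATP-monitoring reagent indicates viable cell number; lower signal means cytotoxicity. Cells received compound 16 h after seeding and were exposed for 48 h across five concentrations.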
# [2] = test system: Tov112D; assay: as above; settings: Gynecologic cancer cell panel viability, ATPlite luminescence, 48 h; series mostly up to 57.5 µM
# Summary of the method: as §1
# [3] = Drug repurposing screens with cells derived from glioblastoma tumor samples (AID 1345199); settings: GBM patient neurospheres viability, ATP luminescence, 48 h; also: nearly all actives have a fitted effect of over 40% in size; also: potency is read from the fitted curve at half-maximal effect; as to activity, negative = cell killing: % is scaled to controls: 0 for no effect and ±100 for the full control effect
# Summary of the method: (§2)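 Four patient lines of CD133+ GBM neurospheres were screened at several concentrations; hits were retested in those lines plus three slower-growing GBM lines, using 48-hour treatment and ATP-based viability.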
# [4] = test system: astro; assay: as above; settings: viability, ATP luminescence, 48 h; series mostly up to 45.9 µM
# Summary of the method: as §2
# [5] = molecular target: Nuclear receptor subfamily 1 group I member 2 (Rattus norvegicus) (UniProt Q9R1A7); assay: qHTS assay for small molecule activators of the rat pregnane X receptor (rPXR) signaling pathway (AID 651751; call rule not given here; also: 0% is about no effect); settings: rPXR reporter cells, luciferase (One-Glo), 24 h
# Sequence of Nuclear receptor subfamily 1 group I member 2 (Rattus norvegicus) (Q9R1A7 whole entry, looked up): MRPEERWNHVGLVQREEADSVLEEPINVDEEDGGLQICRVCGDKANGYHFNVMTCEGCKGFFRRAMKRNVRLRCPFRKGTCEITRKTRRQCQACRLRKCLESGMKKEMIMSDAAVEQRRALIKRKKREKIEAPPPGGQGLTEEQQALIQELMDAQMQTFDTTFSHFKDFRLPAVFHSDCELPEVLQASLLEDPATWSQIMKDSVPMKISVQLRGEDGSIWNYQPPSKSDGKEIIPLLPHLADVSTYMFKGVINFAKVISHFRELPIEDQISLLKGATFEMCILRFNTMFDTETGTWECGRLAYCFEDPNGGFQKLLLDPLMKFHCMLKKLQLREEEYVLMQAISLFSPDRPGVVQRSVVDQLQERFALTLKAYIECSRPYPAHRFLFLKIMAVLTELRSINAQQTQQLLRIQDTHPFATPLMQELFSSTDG
# [6] = qHTS assay for small molecule activators of the human pregnane X receptor (PXR) signaling pathway (AID 720659; call rule not given here; also: 0% is about no effect)
# [7] = at 21.3 µM (top of the series), tumour line A
smiles,measurement,setting,value
CC(=O)OC[C@H]1O[C@@H](n2ncc(=O)[nH]c2=O)[C@H](OC(C)=O)[C@@H]1OC(C)=O,Potency,[1],inactive
same,Potency,[2],inactive
same,"activity, negative = cell killing","[3]; at 45.9 µM (top of the series), tumour line D",-20.8%
same,"activity, negative = cell killing","[3]; at 46 µM (top of the series), tumour line A",-30.4%
O=C(Nc1ncc([N+](=O)[O-])s1)c1cccs1,Potency,[1],inactive
same,Potency,[4],15.8 µM (active)
Nc1ccc(C(=O)NCC(=O)O)cc1,"activity, negative = cell killing",[3]; [7],-13.3%
O=C1C(CCS(=O)c2ccccc2)C(=O)N(c2ccccc2)N1c1ccccc1 (stereo not drawn),"activity, negative = cell killing",[3]; [7],-0.0177%
CCc1oc2ccccc2c1C(=O)c1cc(Br)c(O)c(Br)c1,Potency,[3]; tumour line D,35.5 µM (active)
O=C(Nc1ccccc1)OCC(CN1CCCCC1)OC(=O)Nc1ccccc1 (stereo not drawn),Potency,[3]; tumour line D,10 µM (active)
Oc1ccc(Cl)cc1Cc1cc(Cl)ccc1O,max response,[5],-15% and -0.451%
same,outcome,[6],inactive
Oc1c(Cl)cc(Cl)c(Cl)c1Cc1c(O)c(Cl)cc(Cl)c1Cl,outcome,[6],inactive
